An excerpt weighted towards active compounds, which were near 4.5% of everything screened.
tim23-1 inh = growth inhibitors of tim23-1 mutant yeast, primary screen, luminescence, uHTS. S. cerevisiae tim23-1 growth, BacTiter-Glo luminescence, 24 h. inhibition, % at 20 µM. hit rate 1.3% among 330,000. AID 463212, 2010;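 active means growth inhibition of the mutant yeast at or above 50%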;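 further: temperature-sensitive mutant grown at 25 °C; plate controls were DMSO-treated mutant yeast for no effect and medium wells lacking yeast for full effect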
tim10-1 inh = growth inhibitors of tim10-1 mutant yeast, primary screen, luminescence, uHTS. S. cerevisiae tim10-1 ts strain growth, BacTiter-Glo, 24 h. inhibition, % at 20 µM. hit rate 2.2% among 330,000;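 active means inhibition of at least 40%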;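 further: mutant grown at 25 °C; 0% = DMSO wells with yeast and 100% = wells holding no yeast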
PfHsp90 yeast 2 = growth inhibition of PfHsp90-expressing yeast, primary screen, antimalarial PfHsp90 inhibitor project, S. cerevisiae, BacTiter-Glo luminescence, single point, set 2; BacTiter-Glo ATP, 48 h; yeast lacking PDR1 and PDR3 efflux regulators; inhibition, % at 9.4 µM; hit rate 0.32% among 310,000; AID 504621, 2011;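 active means every replicate shows inhibition above about 80%, whatever the replicate mean, limit read from the data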;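 further: 0% = DMSO neutral controls and 100% = 20 µM radicicol positive controls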
NALP3 yeast inh = NALP3 inflammasome inhibitors in reconstituted yeast, primary screen, luminescence, uHTS; Yeast reconstituted NLRP3/ASC/caspase-1, beta-gal luminescence, 24 h; AID 2825, 2010; hit rate 0.39% among 330,000; inhibition, % at 10 µM;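 active means inhibition of 50% or more; inactive means inhibition below 50%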;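 further: plate controls were induced DMSO wells for no effect and uninduced yeast grown without galactose for full effect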
SKKanGAS inh = S. pyogenes SKKanGAS growth inhibitors in kanamycin, primary screen, streptokinase expression inhibitor project, SKKanGAS strain, BacTiter-Glo luminescence | inhibition, % at 7.5 µM | 6 h | hit rate 1.3% among 300,000;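 active means mean replicate score, as percent of positive control median, at least 50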;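 further: strain carries kanamycin resistance gene driven by streptokinase promoter and grows in 40 µg/ml kanamycin; loss of luminescence reflects streptokinase promoter inhibition or plain growth inhibition; 0% = median of DMSO wells and 100% = positive control at its reference dose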
TIM10 inh = growth inhibitors of isogenic TIM10 control yeast, primary screen, counter-screen for tim10-1 yeast inhibitor project, luminescence, uHTS; S. cerevisiae TIM10 strain growth, BacTiter-Glo luminescence, 24 h; inhibition, % at 10 µM; hit rate 1.4% among 330,000;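 active means inhibition of 40% or more at the single tested concentration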;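 further: wild-type TIM10 isogenic control strain grown at permissive 25 °C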
tim10-1 confirm = growth inhibitors of tim10-1 mutant yeast, confirmation, single concentration, luminescence, S. cerevisiae; shares compounds with tim10-1 inh; S. cerevisiae tim10-1 ts strain growth, BacTiter-Glo, 24 h; inhibition, % at 20 µM; hit rate 56% among 7,400;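 active means inhibition of yeast growth at or above a set limit in either of two repeat tests at 20 µM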;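 further: tim10-1 mutant grown at permissive 25 °C to find synthetic lethal compounds; 0% = DMSO yeast wells and 100% = medium wells without yeast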
TIM10 conf = growth inhibitors of wild-type TIM10 yeast, confirmation, counter-screen for tim10-1 synthetic lethality project, single concentration, luminescence, S. cerevisiae; S. cerevisiae tim10 strain growth, BacTiter-Glo luminescence, 24 h; AID 463215, 2010; shares compounds with TIM10 inh; hit rate 63% among 4,600; inhibition, % at 10 µM;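 active means inhibition of yeast growth at or above a set limit in either of two replicates at 10 µM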;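 further: this counterscreen used the strain with wild-type TIM10; 0% = yeast with DMSO and 100% = medium wells lacking yeast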
* = called active by the depositor; . = not tested or not shown.

SMILES	tim23-1 inh	tim10-1 inh	PfHsp90 yeast 2	NALP3 yeast inh	SKKanGAS inh	TIM10 inh	tim10-1 confirm	TIM10 conf
CC(C)C[C@H](NC(=O)N1c2ccccc2NC(=O)[C@@H]1C(C)C)C(=O)N1CCC[C@@H]1C(=O)O	19.1	23.0	0.7	5.0	-6.0	6.3	.	.
O=C(O)C1C2CCC(O2)C1C(=O)Nc1ccc(Br)cc1F (centres undefined)	.	.	11.3	.	0.1	.	.	.
O=C(COc1cccc(C(F)(F)F)c1)Nc1ccc(S(=O)(=O)N2CCCCC2)cc1	32.6	43.3*	-6.4	18.9	15.7	44.9*	49.3*	59.0*
Cc1cc(C)c(NC(=O)COc2cccnc2[N+](=O)[O-])c(C)c1	9.0	9.1	2.2	4.4	.	11.9	.	.
O=C1COc2cc(O)ccc21	.	.	-5.4	.	.	.	.	.
O=C(COc1ccc(Cl)cc1Cl)NNC(=S)NCc1ccco1	28.4	46.1*	-14.4	10.0	-0.5	49.7*	37.0*	39.8*
Cn1c(N)c(C(=O)COC(=O)[C@@H]2CCCN2S(=O)(=O)c2ccc(Cl)cc2)c(=O)n(C)c1=O	16.2	11.7	-26.7	13.8	4.2	3.6	.	.
N#Cc1c(NC(=O)c2ccc(Cn3cc(Br)cn3)o2)sc2c1CCCCC2	41.3	32.4	-70.8	14.0	41.5	35.5	.	.
O=C1OC(c2ccccc2)=N/C1=C/c1cccc(OC(=O)c2cccs2)c1	9.0	48.3*	25.1	23.0	0.9	51.4*	25.1	-0.1
Cc1ccc(-c2nc(-c3cccnc3)no2)cc1	19.0	23.6	-6.2	26.9	-1.3	19.4	.	.
COc1ccc(NC(=O)CSc2nnc(Cc3ccc(C)cc3)c(=O)n2N)cc1OC	-0.6	-1.7	-19.1	15.7	1.8	9.1	.	.
O=C(Nc1ccc(F)cc1F)Nc1csc2ccccc12	13.7	22.2	.	36.3	-2.9	11.1	.	.
CC[n+]1c(/C=C/c2c[nH]c3ccccc23)ccc2cc(C)ccc21	26.8	67.4*	24.1	33.2	.	58.9*	70.0*	37.8*
CC(NC(=O)/C(C#N)=C/c1ccc([N+](=O)[O-])o1)c1ccccc1 (centres undefined)	-71.1	50.4*	-5.8	23.7	57.5*	61.7*	23.1	92.8*
COC(=O)c1sc(NC(=O)c2c(F)cccc2F)c(C#N)c1C	28.9	45.0*	.	-36.4	11.3	41.3*	37.7*	26.0
CCOc1cc2c3c(c1)C1(Nc4ccccc4S1)C(=O)N3C(C)(C)CC2C (centres undefined)	46.0	49.5*	5.0	22.8	8.4	47.3*	48.5*	31.7*
CC1CN(S(=O)(=O)c2ccc(C(=O)N(CCCN(C)C)c3nc4cc5c(cc4s3)OCCO5)cc2)CC(C)O1 (centres undefined)	35.5	54.0*	-14.2	12.3	4.3	44.0*	51.8*	45.2*
CCOC(=O)C1=NN(c2ccccc2C)C2=NC(C)=C(C(=O)OC)C(c3cccs3)N12 (centres undefined)	37.2	40.8*	.	3.8	0.2	41.6*	17.8	20.3
CCCC(=O)NC(=S)Nc1cccc(Cl)c1N1CCCCC1	41.8	43.5*	22.6	-30.3	100.9*	50.0*	27.6	36.2*
Cc1nc2ccccn2c1C(=O)/C=C/c1ccc(F)cc1	36.5	49.5*	.	40.9	2.9	40.1*	36.7*	43.0*
Oc1ccccc1CN1CCC(C(O)(c2ccccc2)c2ccccc2)CC1	19.1	42.9*	21.6	10.9	-9.5	50.5*	35.9*	41.3*
